Rows were chosen to be rich in hits. Some 17% of all compounds tested hit in one or more screens of this group.
TGFb SMAD3 inh = inhibitors of TGF-b signaling; HepG2 CAGA-GFP TGF-b/SMAD3 reporter, GFP fluorescence, 18 h; TGF-beta stimulated, 500 pg/mL final; Potency, µM (highest dose often 46.1 µM), actives largely listed as inhibitors; AID 588855; 410,000 compounds, 1.2% hits; also: nearly all actives have a fitted effect of over 65% in size
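HEPG2 CAGA-GFP reporter cells (1000/well, DMEM with 1% FBS) received compounds, then recombinant TGF-beta at 500 pg/mL final for 18 hours at 37 degrees C. Per-cell GFP summed per well was normalised to unstimulated and stimulated DMSO controls before curve fitting.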
HepG2 viability = counter-screen for TGF-b inhibitors: cytotoxicity in HepG2 cells. HepG2 CAGA-GFP viability, ATP luminescence, 18 h. Potency, µM (titrated, usually from 46.1 µM), most hits filed as cytotoxic. 410,000 compounds, 0.76% hits. AID 588856
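HepG2 CAGA-GFP cells (1000/well, DMEM with 1% FBS) received compound, then TGF-beta at 500 pg/mL final, and were incubated 18 hours at 37 degrees C. Viability was read by CellTiter-Glo luminescence. Media-only wells were set as complete cell-killing and DMSO as no toxicity.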
S2 tox = reduces viability in counter-screen for ATXN expression inhibitors; S2 cells (HEK-293 line with an ATXN2-luciferase reporter) viability, CellTiter-Fluor protease fluorescence, 24 h; Potency, µM (highest dose often 56.7 µM), actives largely listed as cytotoxic; 400,000 compounds, 0.49% hits; AID 651635; also: nearly all actives have a fitted effect of over 40% in size
TDP1 cell CPT = DT40-hTDP1 cell growth loss with CPT; chicken DT40 Tdp1-/-;hTDP1 cells + 20 nM CPT, ATP luminescence, 48 h; Potency, µM (highest dose often 46.2 µM), most hits filed as inhibitors; 420,000 compounds, 12% hits; AID 686979; also: nearly all actives have a fitted effect of over 55% in size
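Chicken DT40 Tdp1-/- cells complemented with human TDP1, 400 cells/well, exposed to compounds plus 20 nM camptothecin for at least 48 h at 37 C; viability read as ATP content by CellTiter-Glo luminescence.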
DT40 TDP1 no CPT = qHTS for Inhibitors of human tyrosyl-DNA phosphodiesterase 1 (TDP1): qHTS in cells in absence of CPT | DT40 Tdp1-/- hTDP1 cells, no CPT, ATP luminescence, 48 h | Potency, µM (titrated, usually from 46.2 µM), most hits filed as inhibitors | 420,000 compounds, 15% hits | AID 686978, 2013; also: nearly all actives have a fitted effect of over 55% in size
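Compound effects on proliferation are scored in DT40 Tdp1-/-;hTDP1 cells in the absence of CPT. ATP levels (CellTiter-Glo luminescence) are recorded after a ≥48 hr, 37 °C incubation.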
ATXN2 expr inh = inhibitors of ATXN2 expression. HEK-293 ATXN2-luciferase reporter, luminescence, 24 h. Potency, µM (highest dose often 57 µM), most hits filed as inhibitors. 360,000 compounds, 0.72% hits. AID 1745845; also: nearly all actives have a fitted effect of over 55% in size
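ATXN2-luciferase reporter cells (luciferase flanked by upstream and downstream ATXN2 gene portions) were treated 24 h at 37 °C with compounds at up to 57 uM. SteadyGlo luminescence gave expression; GF-AFC fluorescence gave viability.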
Each line names hits and unclear results; the compound was inactive in the other large screens. Calls follow the shape of the dose curve; as a rule, active = well fitted curve in the direction sought with a large enough effect; inconclusive = small, poorly fitted or top-dose-only effect, or another doubt; inactive = no such curve, though single readings can be large; an effect the other way counts as inactive or inconclusive.

COc1ccc(C2(C(=O)NCC3Cc4cccc(-c5cccnc5)c4O3)CCCC2)cc1 (stereo not given)	DT40 TDP1 no CPT inconclusive (no result: TGFb SMAD3 inh, HepG2 viability, ATXN2 expr inh)
O=c1[nH]n(CCO)c(=O)c2cccnc12	none
O=C(Nc1cccc2nsnc12)c1cc2c(cc1Cl)Sc1nccn1S2(=O)=O	TDP1 cell CPT 23.1µM, DT40 TDP1 no CPT inconclusive
CCOc1ccc(/C=C/C(=O)OCC(=O)NCCc2ccc(OCC)c(OCC)c2)cc1OC	TDP1 cell CPT inconclusive, DT40 TDP1 no CPT inconclusive
O=C(NNC(=O)c1nn(-c2ccc(F)cc2)ccc1=O)c1ccc(C(F)(F)F)cc1	none
CCOC(=O)C=C(OC(=O)c1ccc(OC)cc1)c1ccccc1	none
CCOC(=O)N1CCC(NS(=O)(=O)c2ccc(NC(C)=O)c(Cl)c2)CC1	TDP1 cell CPT 23µM, DT40 TDP1 no CPT 8.2µM
CCN(Cc1ccccc1)S(=O)(=O)c1ccc(N2CCCCS2(=O)=O)cc1	TDP1 cell CPT inconclusive, DT40 TDP1 no CPT inconclusive
CC(C)N1CC2(CC(c3ccccc3C(F)(F)F)=NO2)CN1C(=O)c1ccc(C(C)(C)C)cc1 (stereo not given)	S2 tox inconclusive, TDP1 cell CPT 16µM, DT40 TDP1 no CPT 21µM, ATXN2 expr inh inconclusive
CCCCC(Sc1nc2cc3c(cc2c(=O)n1CCCC(=O)NCc1ccc(OC)cc1)OCO3)C(=O)OCC (stereo not given)	TDP1 cell CPT 4.61µM, DT40 TDP1 no CPT 4.61µM (no result: S2 tox, ATXN2 expr inh)
CCCCCCC1CC(=O)NC(=S)N1 (stereo not given)	S2 tox inconclusive
O=[N+]([O-])c1cc(S(=O)(=O)Nc2ccccc2)ccc1Nc1ccccc1	TGFb SMAD3 inh inconclusive, TDP1 cell CPT inconclusive, DT40 TDP1 no CPT 14.6µM
Cc1ccc(S(=O)(=O)N2C[C@@H]3c4ccccc4N(S(=O)(=O)c4ccc(C)cc4)[C@@H]3[C@@H](C)C2CC(=O)c2ccccc2)cc1 (stereo not given in full)	none
CCN(CC)C(=O)c1ccc2c(c1)N(Cc1ccc(C(F)(F)F)cc1)C(=O)c1ccccc1S2	TGFb SMAD3 inh inconclusive, TDP1 cell CPT 16µM, DT40 TDP1 no CPT 18µM, ATXN2 expr inh inconclusive
CCN(CC)c1nc(NC2CCN(C)CC2)c2cc(OC)c(OC)cc2n1	TDP1 cell CPT 5.6µM, DT40 TDP1 no CPT 10µM (no result: TGFb SMAD3 inh, HepG2 viability, S2 tox, ATXN2 expr inh)
COCCNC(=O)/C(C#N)=C/c1c(N2CCN(c3ccccc3)CC2)nc2c(C)cccn2c1=O	TDP1 cell CPT 23µM, DT40 TDP1 no CPT inconclusive
N=c1c2c(ncn1CCN1CCOCC1)Oc1ccc3ccccc3c1C2c1ccccc1 (stereo not given)	none (no result: S2 tox, ATXN2 expr inh)
O=C(O)CSc1cc(NS(=O)(=O)c2ccc(Br)cc2)c2ccccc2c1O	TGFb SMAD3 inh inconclusive, TDP1 cell CPT 2.91µM, DT40 TDP1 no CPT 5.17µM (no result: ATXN2 expr inh)
CCCN(C(=O)COC(=O)c1[nH]c(C)c(C(=O)OC)c1C)c1c(N)n(Cc2ccccc2)c(=O)[nH]c1=O	TDP1 cell CPT inconclusive
CC(Oc1ccc(Br)cc1)C(=O)Nc1ccc(N2CCOCC2)cc1N1CCOCC1 (stereo not given)	TDP1 cell CPT inconclusive, DT40 TDP1 no CPT inconclusive
CCCCC1CCC(C(=O)Nc2ccccc2N2CCOCC2)CC1 (stereo not given)	TGFb SMAD3 inh inconclusive, TDP1 cell CPT inconclusive, DT40 TDP1 no CPT inconclusive (no result: ATXN2 expr inh)
COCC(=O)N(Cc1cc2ccc(C)cc2[nH]c1=O)c1cccc(C)c1	none
COC(=O)c1cn(CC(=O)N2CCCCCC2)c2ccccc12	none
COc1cccc(C(=O)COc2cccc(NC(=O)c3cccc([N+](=O)[O-])c3)c2)c1	S2 tox inconclusive, TDP1 cell CPT inconclusive, DT40 TDP1 no CPT 16.4µM, ATXN2 expr inh inconclusive
CNS(=O)(=O)c1cccc(C(=O)OCC(=O)c2c(N)n(Cc3ccccc3)c(=O)n(C)c2=O)c1	TDP1 cell CPT 15µM, DT40 TDP1 no CPT inconclusive
COC(=O)CCCCCN1C(=O)NC(C2CC2)C(C(=O)OCc2ccccc2)=C1C (stereo not given)	TGFb SMAD3 inh inconclusive, TDP1 cell CPT 16µM, DT40 TDP1 no CPT 13µM

Screens deposited in PubChem by National Center for Advancing Translational Sciences (NCATS).
